Compounds with a hit are over-represented: about 21% of the library has one in this group of screens.
SARS PLP yeast: SARS-CoV PLP inhibition in yeast. actives 0.19% (n = 330,000). S. cerevisiae expressing SARS-CoV PLpro, growth rescue. Potency, µM (doses to about 32.9 µM), inactives show top-dose activity, positive = growth rescue, most hits filed as activators. AID 485353; calls by dose curve; note: potency is the fitted concentration of half-maximal effect; 0% is about no effect; nearly all actives have a fitted effect of over 55% in size
Pf growth 96h: P. falciparum growth inhibition at 96 hours. Potency, µM (titrated, usually from 28.7 µM), without a hit: at the top dose activity change, negative = inhibition, most hits filed as inhibitors. P. falciparum luciferase reporter growth, 96 h. actives 6.9% (n = 320,000). AID 504834; note: potency is the fitted concentration of half-maximal effect; % is set by controls: 0 for no effect and ±100 for the full control effect
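Compounds incubated with erythrocytes infected by luciferase-expressing P. falciparum (2% hematocrit, 0.05% parasitemia final) for 96 hours, 37 C in 5% CO2. Growth inhibition scored as decreased luciferase luminescence.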
Shiga toxin inh: blocks Shiga toxin action in Vero cells; Vero cells, Shiga toxin protein synthesis inhibition reporter; inhibition, % at 38.7 µM; actives 9.2% (n = 290,000); AID 2315; in the data active = inhibition mostly above about 28%, no sharp cut-off; inactive = mostly below about 43%; note: 0% is about no effect
Pf growth 48h: P. falciparum growth inhibition at 48 hours (one generation). actives 5.9% (n = 310,000). P. falciparum luciferase growth in erythrocytes, 48 h. Potency, µM (series often up to 28.7 µM), for the others: at the highest dose activity change, negative = inhibition, hits mostly inhibitors. AID 504832; note: potency is the fitted concentration of half-maximal effect; % is set by controls: 0 for no effect and ±100 for the full control effect
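Parasite viability was followed by luminescence of a genomically integrated firefly luciferase. Cultures held 0.1% parasitemia at 2% hematocrit (final), incubated under 5% CO2 at 37 C.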
NS1 inh: blocks influenza NS1 protein function. actives 0.4% (n = 270,000). AID 2326. Potency, µM (highest dose often 46.1 µM), for inactives: at the highest dose activity, positive = more growth; calls by dose curve; note: potency is the fitted concentration of half-maximal effect; actives are rising curves; nearly all actives have a fitted effect of over 50% in size
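OD600 was taken as the measure of yeast growth restored by compound in an NS1-expressing S. cerevisiae strain. Cells had been washed out of glucose medium and diluted 1:100 into galactose -URA medium, pH 6.0.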
CHX counter: counter-screen hit for Shiga toxin inhibitors, cycloheximide; cell reporter, cycloheximide protein synthesis inhibition counterscreen; AID 2314; actives 12% (n = 300,000); max response, %; in the data active = max response mostly above about 13%, no sharp cut-off; inactive = mostly below about 14%; note: read at 38.3 µM for the half of the compounds with a filed dose; 0% is about no effect
* = called active by the depositor; ? = inconclusive; · = no result shown; [ ] = another dose, or the depositor's remark. Unless noted, calls come from the whole dose curve; as a rule, active = well fitted inhibition curve with a large enough effect; inconclusive = small, poorly fitted or top-dose-only effect, or another doubt; inactive = no such curve, though single readings can be large or run the other way.

SMILES	SARS PLP yeast	Pf growth 96h	Shiga toxin inh	Pf growth 48h	NS1 inh	CHX counter
Cc1ccc(S(=O)(=O)Cc2ccc(C(=O)N3CCN(c4cccc(C)c4C)CC3)o2)cc1	-7%	3.7µM*	-8	-2%	-49%	-3
Cc1cc(C)c(C)c(S(=O)(=O)N2C(=S)NC(=O)C2C(C)C)c1C (configuration not stated)	-19%	14%	16	-14%	-85%	-1
C=CCn1c(SCC(=O)Nc2ccc(C(=O)O)cc2)nnc1-c1cccnc1	2%	5%	5	53%	-5%	2
C/C(CC(=O)Nc1cccc2c1CCCC2)=N\NC(=O)c1ccccc1N	4%	11%	116*	?	13%	31*
O=C1/C(=C\c2ccco2)CCC/C1=C\c1ccco1	-27%	?	10	187%	16%	-2
CC1CN=C(N(C(=O)Nc2ccccc2)C(C)c2ccccc2)S1 (configuration not stated)	0%	-20%	47	?	3%	13*
CCN1CCN(C(=O)c2oc(=O)c3ccccc3c2-c2ccc(C)cc2)CC1	-13%	4.7µM*	-8	?	-10%	-6
O=C(N/N=C/c1cc(Br)c(Br)o1)c1ccc2c(c1)OCCO2	1%	11%	60*	34%	9%	28*
Cc1[nH]c2ccccc2c1C(=O)C(C)OC(=O)c1ccc(NC(=O)CC#N)cc1 (configuration not stated)	-1%	3.3µM*	·	3.7µM*	·	·
O=C(NC1CCCCCC1)C1Cc2ccccc2CN1C(=O)c1ccco1 (configuration not stated)	-1%	0%	8	-13%	·	10
CCOc1ccc(Br)cc1S(=O)(=O)Nc1ccc(Cl)c(S(=O)(=O)N(CC)c2ccccc2)c1	4%	6%	11	4%	?	-1
Cc1cc(N/N=C/c2ccc3c(c2)OCO3)nc2ccccc12	-1%	4.7µM*	79*	?	-3%	47*
N#Cc1c(/N=C/C2C(=O)NC(=S)NC2=O)sc2c1CCCC2	0%	-4%	-6	-7%	·	1
O=C(Nc1ccc2c(c1)CCCN2C(=O)c1ccco1)c1cc([N+](=O)[O-])ccc1Cl	2%	?	·	15µM*	·	·
CCOC(=O)Cc1csc(N/N=C\c2ccc(N(C)C)cc2)n1	12%	9.3µM*	64*	7.4µM*	7%	24*
C=C(C)CNC(=S)NNC(=O)c1ccncc1	2%	15%	3	6%	·	-2
Cc1nccc2c1[nH]c1ccccc12	0%	28%	6	6%	-10%	-2
O=C(Nc1ccnn1C1CCN(C(=O)Cc2cccc(Cl)c2)CC1)C1CC1	7%	13µM*	20	-7%	-4%	3
CCCc1cc(N2CCC(C(N)=O)CC2)nc(-c2ccccc2)n1	1%	23%	-7	5.2µM*	-2%	8
COCCn1c(SCC(=O)NC2CCCC2)nc2c(c1=O)SCC2	?	3%	-35	-5%	-9%	4
O=C(Cc1ccccc1)Nc1ccc(N2CCCC2)cc1	2%	53%	30	·	9%	15
COc1ccc(NC(=O)CN(C)C(=O)CNC(=O)c2ccc3ccccc3c2)cc1	-2%	42%	·	65%	·	·
C=C1C=CS(=O)(=O)N(Cc2ccccc2)C1	·	·	-14	·	·	-10
O=c1c2cnn(-c3ccc(F)cc3)c2ncn1Cc1ccccc1	?	8.3µM*	9	-8%	2%	1
NCc1ccccc1	·	40%	19	31%	·	-3
SMILES	SARS PLP yeast	Pf growth 96h	Shiga toxin inh	Pf growth 48h	NS1 inh	CHX counter
CN(C)CCNC(=O)C(=O)c1c(-c2ccccc2)cc2ccccn12	1%	-4%	16	-3%	·	-1
Cc1ccc(NC(=Nc2ccc(Br)cc2)N2CCOCC2)cc1C	-8%	?	3	?	-6%	6
CC1(C)CC(=O)C2=C(C1)OC(N)=C(C#N)C2Cc1ccccc1 (configuration not stated)	-4%	-18%	-1	0%	1%	-1
C[C@H](NC(=O)c1cc2c([nH]c3ccccc32)c(-c2ccccc2)n1)C(=O)O	-1%	?	14	?	?	-3
COc1ccc(OC)c(CCNC(=O)C(C)n2nc(C)c3c(C)n(-c4ccc(C)cc4)nc3c2=O)c1 (configuration not stated)	0%	?	-4	?	0%	7
O=Cc1nc(-c2ccc(Cl)cc2)n2ccccc12	-4%	36%	-3	32%	2%	9
Cc1ccc(OCCOc2cccc(Br)c2)c([N+](=O)[O-])n1	-21%	64%	96*	99%	-9%	40*
Nc1c(C(=O)c2ccc(F)cc2)oc2ccccc12	-1%	102%	44*	108%	-12%	38*
CCC1CCc2sc(C(=O)NCC(c3ccccc3OC)N3CCCC3)cc2C1 (configuration not stated)	0%	9.3µM*	·	10µM*	·	·
CC(C)C(OC(=O)CN1C(=O)c2ccccc2C1=O)C(=O)NC1CCCCC1 (configuration not stated)	2%	-4%	-2	7%	-1%	-6
Cc1ccc(C)n1-c1ccc(-c2nnco2)cc1	-2%	12µM*	-4	-6%	5%	6
COc1ccc(-c2cc(C(=O)NC(Cc3cc4ccccc4[nH]3)C(=O)O)c(C)o2)cc1OC (configuration not stated)	-1%	-3%	49*	50%	·	33*
CCOC(=O)CSc1nc(C2CC2)cc(-c2ccc(Cl)cc2)c1C#N	2%	-27%	14	10µM*	-2%	-5
O=C(CCS(=O)(=O)c1cc(Br)cc2c1N(C(=O)C1CC1)CC2)NCc1ccco1	2%	10%	-7	8.3µM*	8%	3
C/C(CC(=O)Nc1cc(Cl)ccc1C)=N\NC(=O)C(=O)N1CCCC1	-1%	14%	18	-9%	-3%	17*
CC(C)c1ccc(Nc2nc(Cl)nc(NCc3ccco3)n2)cc1	-1%	?	18	?	-3%	-1
O=C(CCCN1C(=O)/C(=C/c2ccccc2Cl)SC1=S)N1CCOCC1	0%	?	-11	?	12%	-1
O=C(NCc1nc(-c2ccccc2)cs1)c1ccccc1	-2%	-21%	30*	88%	-34%	19*
Cc1onc(-c2ccccc2Cl)c1C(=O)OCC(=O)N1CCCCC1	2%	·	·	·	·	·
COc1ccc(-c2nc3n(n2)C(c2ccccc2Cl)C(C(N)=O)=C(C)N3)cc1 (configuration not stated)	-6%	19%	-11	·	-5%	-3
CC(=O)Nc1ccc(OCC(=O)NCc2ccccc2)cc1	0%	3%	-4	13%	13%	1

Screening results (PubChem BioAssay)
